Assay results: the supplement of paper PMC5662767
Where a name gives a salt, the structure may show the parent alone.

What follows are molecules tested on Drosophila S2 cl14 SmoIP sensor cells (assay: normalized SmoIP GFP fluorescence (untreated unstimulated = 0%, untreated Hh-stimulated = 100%); higher = more Smo activation sensor fluorescence). Conditions: stimulation: Hh conditioned medium (+Hh); compound concentration: 2 uM; 24 h.
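Also: flow cytometry read-out as median GFP intensity of gated cells, compounds added 30 min before Hh-conditioned or mock medium, mock-treated cells serving as unstimulated baseline.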

Row | SMILES | normalized SmoIP GFP fluorescence [%]
1 | O=C1NC(=O)/C(=C/c2ccc3c(c2)OC(F)(F)O3)S1 | 114
2 | C[C@@H]1COC(Nc2ccc3ncnc(Nc4ccc(OCc5nccs5)c(Cl)c4)c3c2)=N1 | 108
3 | Cc1cc(C(C)(C)C)c(O)c(C)c1CC1=NCCN1 [Oxymetazoline-hydrochloride] | 95.8
4 | Cc1nnc(C(=O)NC(C)(C)c2nc(C(=O)NCc3ccc(F)cc3)c(O)c(=O)n2C)o1 [Raltegravir-(MK-0518)] | 111
5 | Cc1ccc(NC(=O)c2cccc(N(C)C)c2)cc1NC(=O)c1ccc(O)cc1 | 120
6 | COCCOc1ccc2c(c1)ncn2-c1ccc2cccc(N3CCC(N)CC3)c2n1 | 264
7 | CO[C@H]1/C=C\C=C(/C)C(=O)NC2=CC(=O)C(NCCN(C)C)=C(C[C@@H](C)C[C@H](OC)[C@H](O)[C@@H](C)/C=C(\C)[C@@H]1OC(N)=O)C2=O [17-DMAG,Hydrochloride-Salt] | 219
8 | c1ccc(CC2=NCCN2)cc1 [tolazoline-hcl] | 103
9 | COCC(=O)NC/C=C/c1ccc2ncnc(Nc3ccc(Oc4ccc(C)nc4)c(C)c3)c2c1 | 71.1

Same assay, conditions: stimulation: mock conditioned medium (-Hh); compound concentration: 2 uM; 24 h

Row | SMILES | normalized SmoIP GFP fluorescence [%]
10 | O=C(NNc1ccccc1)c1ccncc1 | -2.71
11 | O=C(c1ccc(/C=C/c2n[nH]c3ccccc23)cc1)N1CCNCC1 | -1.34
12 | CCc1cncnc1N1CCN(Cc2nc3ccc(C(F)(F)F)cc3[nH]2)CC1 | 0.966
13 | C[C@]1(O)C[C@@H](c2nc(-c3ccc4ccc(-c5ccccc5)nc4c3)c3c(N)nccn32)C1 | -11
14 | CC(C)C[C@H](NC(=O)[C@H]1O[C@@H]1C(=O)O)C(=O)NCCCCN=C(N)N | -3.72
15 | Cc1cccc(-c2nn3c(c2-c2ccnc4ccc(C(N)=O)cc24)CCC3)n1 | -15.4
16 | CCC[C@H](NC(=O)[C@@H]1[C@H]2CCC[C@H]2CN1C(=O)[C@@H](NC(=O)[C@@H](NC(=O)c1cnccn1)C1CCCCC1)C(C)(C)C)C(=O)C(=O)NC1CC1 [Telaprevir(VX-950)] | 1.03
17 | CC(=O)O/N=C1\C(=O)N(Cc2cc(Cl)ccc2Cl)c2ccc(Cl)cc21 | -2.93
18 | Nc1cccc(-c2cc3c(Oc4cccc(O)c4)ncnc3[nH]2)c1 | 0.812
19 | CNC(=O)Nc1ccc(-c2nc(N3CC4CCC(C3)O4)c3cnn(C4CCC5(CC4)OCCO5)c3n2)cc1 | -8.33
20 | CN(C)Cc1cccc(N/C(=C2\C(=O)Nc3cc(C(N)=O)ccc32)c2ccccc2)c1 | -1.88
21 | CCNC(=O)[C@H]1O[C@@H](n2cnc3c(N)nc(NCCc4ccc(CCC(=O)O)cc4)nc32)[C@H](O)[C@@H]1O | -8.77
22 | COc1ccc(CNCc2cccc3ccccc23)cc1 | -2.82
23 | CCCCNC(=O)NS(=O)(=O)c1ccc(C)cc1 [tolbutamide] | -16.8
24 | COc1cc2c(cc1OC)CN(CCc1ccc(NC(=O)c3cc(OC)c(OC)cc3NC(=O)c3cnc4ccccc4c3)cc1)CC2 [tariquidar] | 2.77
25 | Cc1cc(CN2CCN(c3c(Br)cnc4nc(-c5ccc(N6CCN(C)CC6)cc5)[nH]c34)CC2)no1 | 20.5
26 | CCN1CCN(Cc2ccc(-c3cc4c(N[C@H](C)c5ccccc5)ncnc4[nH]3)cc2)CC1 | 6.52
27 | O=C(c1ccc(F)cc1)N1CCC[C@H](c2nc(-c3ccc(F)cc3)no2)C1 | -7.78
28 | NC(=O)C(c1ccccc1)(c1ccccc1)[C@@H]1CCN(CCc2ccc3c(c2)CCO3)C1 [darifenacin-hydrobromide] | 0.0767

Row | SMILES | normalized SmoIP GFP fluorescence [%]
29 | Cc1cc(Cl)ccc1OCCCC(=O)NO [Droxinostat] | -5.76
30 | CCC(C)(Oc1ccc(C2(c3ccc(OC(C)(CC)C(=O)O)cc3)CCCCC2)cc1)C(=O)O (configuration not stated) [clinofibrate] | -14.5
31 | O=C(NCc1ccc(Oc2ccccc2)cc1)c1nc(-c2cc(Br)c(O)c(Br)c2)no1 [iowh032] | 20
32 | C[C@]1(c2nc3c(C(N)=O)cccc3[nH]2)CCCN1 | -2.96
33 | Nc1c(Br)cc(Br)cc1CN[C@H]1CC[C@H](O)CC1 [ambroxol-hcl] | -2.82
34 | Nc1cc(F)ccc1NC(=O)/C=C/c1cnn(C/C=C/c2ccccc2)c1 [rgfp966] | -0.775
35 | COc1cc2c(cc1OC)CC(=O)N(CCCN(C)C[C@@H]1Cc3cc(OC)c(OC)cc31)CC2 [ivabradine-hcl-procoralan] | -11.2
36 | O=c1cc(-c2ccccc2)oc2cc(O)c(O)c(O)c12 [Baicalein] | 1.24
37 | C=CC(=O)Nc1ccc2ncnc(Nc3ccc(OCc4cccc(F)c4)c(Cl)c3)c2c1 | -15.8
38 | Nc1nc(N)c2nc(-c3ccccc3)c(N)nc2n1 [triamterene] | -6.06
39 | O=C1NC(=O)/C(=C/c2ccc3c(c2)OC(F)(F)O3)S1 | 7.01
40 | C[C@@H]1COC(Nc2ccc3ncnc(Nc4ccc(OCc5nccs5)c(Cl)c4)c3c2)=N1 | -17.2
41 | Cc1cc(C(C)(C)C)c(O)c(C)c1CC1=NCCN1 [Oxymetazoline-hydrochloride] | -3.5
42 | Cc1nnc(C(=O)NC(C)(C)c2nc(C(=O)NCc3ccc(F)cc3)c(O)c(=O)n2C)o1 [Raltegravir-(MK-0518)] | -11.7
43 | Cc1ccc(NC(=O)c2cccc(N(C)C)c2)cc1NC(=O)c1ccc(O)cc1 | -14.7
44 | COCCOc1ccc2c(c1)ncn2-c1ccc2cccc(N3CCC(N)CC3)c2n1 | 80
45 | CO[C@H]1/C=C\C=C(/C)C(=O)NC2=CC(=O)C(NCCN(C)C)=C(C[C@@H](C)C[C@H](OC)[C@H](O)[C@@H](C)/C=C(\C)[C@@H]1OC(N)=O)C2=O [17-DMAG,Hydrochloride-Salt] | 44.8
46 | c1ccc(CC2=NCCN2)cc1 [tolazoline-hcl] | -1.74
47 | COCC(=O)NC/C=C/c1ccc2ncnc(Nc3ccc(Oc4ccc(C)nc4)c(C)c3)c2c1 | 2.43
